Calls of active or inactive are those of the source. How the source made its calls: active means hit-call score of the fitted dose curve at least 0.9, where 1 is the maximum; inactive means score below 0.9.
Biological target: Nuclear factor erythroid 2-related factor 2 (Homo sapiens) (UniProt Q16236)
Assay: ERF_US_NR_hNFE2L2: Eurofins (ERF) Cell Based Nuclear Translocation LeadHunter Assay for human Transcription Factor Keap1-Nrf2 Agonism
Procedure: ERF_US_NR_hNFE2L2 is a cell-based, single-readout assay that uses extracted gene-proteins in a cell-line assay. Measurements were taken 6 hours after chemical dosing in a 384-well plate. See Keap1-Nrf2 Human Transcription Factor Cell Based Agonist Nuclear Translocation Assay, DiscoverX.ERF_US_NR_hNFE2L2 is an assay component calculated from the ERF_US_NR_hNFE2L2 assay. It is designed to measure protein fragment complementation using a type of binding reporter as detected by chemiluminescence with fluorimetry technology.Data from the assay component ERF_US_NR_hNFE2L2 was analyzed at the assay endpoint, ERF_US_NR_hNFE2L2, in the positive analysis fitting direction relative to DMSO as the negative control and baseline of activity. Using a type of binding reporter, gain-of-signal activity can be used to understand changes in binding as they relate to gene NFE2L2. To generalize the intended target to other relatable targets, this assay endpoint is annotated to the dna binding intended target family, where the subfamily is basic leucine zipper.
Cells were seeded in a total volume of 20 uL into white walled, 384-well microplates and incubated at 37C overnight prior to testing.For agonist determination, cells were incubated with sample to induce response. Intermediate dilution of sample stocks was performed to generate 5X sample in assay buffer. 5 uL of 5X sample was added to cells and incubated at room temperature for 6 hours. Final assay vehicle concentration was 1%. The results are expressed as a percent efficacy relative to the maximum response of the control ligand.

Sequence of Nuclear factor erythroid 2-related factor 2 (Homo sapiens) (Q16236 whole entry, looked up): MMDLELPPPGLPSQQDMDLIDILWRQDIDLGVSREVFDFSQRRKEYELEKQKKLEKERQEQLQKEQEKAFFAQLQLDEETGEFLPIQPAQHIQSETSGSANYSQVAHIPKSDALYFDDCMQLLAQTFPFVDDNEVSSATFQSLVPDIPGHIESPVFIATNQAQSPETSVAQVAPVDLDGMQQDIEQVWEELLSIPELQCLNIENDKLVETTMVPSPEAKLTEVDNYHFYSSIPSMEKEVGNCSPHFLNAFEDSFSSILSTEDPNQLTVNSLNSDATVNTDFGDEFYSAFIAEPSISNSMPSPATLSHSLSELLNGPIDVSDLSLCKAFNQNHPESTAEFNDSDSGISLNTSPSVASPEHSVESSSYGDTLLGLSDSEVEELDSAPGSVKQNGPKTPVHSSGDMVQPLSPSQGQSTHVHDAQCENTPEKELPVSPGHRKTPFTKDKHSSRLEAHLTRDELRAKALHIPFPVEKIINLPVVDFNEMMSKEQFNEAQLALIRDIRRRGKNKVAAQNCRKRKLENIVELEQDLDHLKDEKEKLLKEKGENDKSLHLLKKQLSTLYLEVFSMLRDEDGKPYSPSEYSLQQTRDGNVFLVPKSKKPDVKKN

SMILES	outcome	AC50
O=C(O)CCC(F)(F)C(F)(F)C(F)(F)C(F)(F)C(F)(F)F	inactive	
OCCC(F)(F)C(F)(F)C(F)(F)C(F)(F)C(F)(F)C(F)(F)C(F)(F)C(F)(F)F		1.94 µM (active)
O=C(O)C(F)(F)C(F)(F)C(F)(F)C(F)(F)C(F)(F)C(F)(F)C(F)(F)C(F)(F)Cl	inactive	
O=C(O)C(F)(F)C(F)(F)C(F)(F)F	inactive	

From PubChem BioAssay AID2284363 (EPA ToxCast)
